{
  "source": "paper PMC10726135",
  "about": "“HNF4α isoforms regulate the circadian balance between carbohydrate and lipid metabolism in the liver”",
  "note": "Whole data set: some 18,000 sequences, median “log2 normalized intensity” near 0.36, cut for the highest 2% near 7.3. The entries come from a sample that favours the highest values as a whole.",
  "data": [
    {"target": "T1, HNF4alpha8 (COS-7 nuclear extract) (Homo sapiens, UniProt P41235-5 1-452)", "T1 sequence": "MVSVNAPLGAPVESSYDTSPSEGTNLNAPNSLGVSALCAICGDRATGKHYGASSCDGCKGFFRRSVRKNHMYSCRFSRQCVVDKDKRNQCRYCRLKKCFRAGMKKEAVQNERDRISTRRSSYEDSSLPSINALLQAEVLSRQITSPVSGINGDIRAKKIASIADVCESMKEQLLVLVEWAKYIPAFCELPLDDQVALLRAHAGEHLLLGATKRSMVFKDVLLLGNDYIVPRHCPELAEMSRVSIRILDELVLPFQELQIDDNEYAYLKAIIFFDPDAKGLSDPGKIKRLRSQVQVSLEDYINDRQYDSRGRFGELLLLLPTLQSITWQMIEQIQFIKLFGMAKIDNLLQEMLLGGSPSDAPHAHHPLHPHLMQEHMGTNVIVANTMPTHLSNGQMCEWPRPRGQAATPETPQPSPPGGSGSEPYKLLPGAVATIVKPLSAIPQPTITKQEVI", "experiment": "protein-binding microarray; COS-7 nuclear extract on double-stranded Agilent 4x180k PBM; binding buffer, salt, pH and temperature not given in the material; high values mean tight binding", "details": "chain copies: 2; label: 3' end of strand 1 on the slide; dsDNA, one strand shown", "outline": "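Binding signal was defined as the normalized, background-corrected gProcessedSignal reported by Agilent software. It came from nuclear extracts of COS-7 cells transiently transfected with a human HNF4α isoform expression vector, applied to a custom Agilent SurePrint G3 4x180k array. That array held ~44,000 test sequences in quadruplicate as double-stranded ~60-nt oligonucleotides, and bound HNF4α was imaged at 2-µm resolution on an Agilent G2565CA scanner.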", "units": {"binding signal": "log2 normalized intensity"}, "values": [
      {"sequence": "GTGACTTGAAAGGGACTTAGAATCGAATTGGCCTAGGGAGATTAGAGTATCGGTCGA", "binding signal": -0.0805},
      {"sequence": "AGCCTCTCACAGTAGCCCAGGTCCTTTGGTGCCTAGGGAGATTAGAGTATCGGTCGA", "binding signal": 0.598},
      {"sequence": "TAATTGCCCTTTGCCCTTTGCCCAACCCTCGCCTAGGGAGATTAGAGTATCGGTCGA", "binding signal": 7.74},
      {"sequence": "CGCTGCGGGTCACGTGCCGCTGCGGGTCACGCCTAGGGAGATTAGAGTATCGGTCGA", "binding signal": 2.61},
      {"sequence": "GATCCACGGAGAATGTAGACCTTTACCACCGCCTAGGGAGATTAGAGTATCGGTCGA", "binding signal": 2.35},
      {"sequence": "TGTTTTTTGCCCTTTGTACCCACACACACCGCCTAGGGAGATTAGAGTATCGGTCGA", "binding signal": 7.36},
      {"sequence": "CACTATCACCAGGATGGGCCATGACCTTTAGCCTAGGGAGATTAGAGTATCGGTCGA", "binding signal": 4.97},
      {"sequence": "CCTCCTGCTTAGCGGCCTTCCCCTTTTTCTGCCTAGGGAGATTAGAGTATCGGTCGA", "binding signal": 1.99},
      {"sequence": "ATAGCTGCCTGTGTGTTCTGCTATTCATTAGCCTAGGGAGATTAGAGTATCGGTCGA", "binding signal": 0.562},
      {"sequence": "ATGAAGCAAGAGTCCAAATTCCTAGCCCTCGCCTAGGGAGATTAGAGTATCGGTCGA", "binding signal": 2.14},
      {"sequence": "ACTTAAAAGAAGCTACTAGCAAATCTGCCCGCCTAGGGAGATTAGAGTATCGGTCGA", "binding signal": -0.288},
      {"sequence": "CTCCCCCACGACAGAATTGACTCTTCGTTTGCCTAGGGAGATTAGAGTATCGGTCGA", "binding signal": 2.63},
      {"sequence": "CCTCTGAAAACTTTTACTGGGAAGAGATAAGCCTAGGGAGATTAGAGTATCGGTCGA", "binding signal": -0.817},
      {"sequence": "ACCATTAACCCTACAGTCCTGCCACATCCCGCCTAGGGAGATTAGAGTATCGGTCGA", "binding signal": -0.385},
      {"sequence": "ACTTTGGGGAAATGACCTTTGTCCAGCTGTGCCTAGGGAGATTAGAGTATCGGTCGA", "binding signal": 7.84},
      {"sequence": "GCAGTTCCTGATCTTTGACCTGGAGCATGAGCCTAGGGAGATTAGAGTATCGGTCGA", "binding signal": 5.34},
      {"sequence": "TATTTGCTCACCAGTGACCAATAATGTAATGCCTAGGGAGATTAGAGTATCGGTCGA", "binding signal": 0.199},
      {"sequence": "AGTGGAATGTGCCCTTTGACCTCTCTCTCCGCCTAGGGAGATTAGAGTATCGGTCGA", "binding signal": 8.33},
      {"sequence": "GTCCCAGGGCAAAGGTCACCAGCTAAGCTGGCCTAGGGAGATTAGAGTATCGGTCGA", "binding signal": 6.21},
      {"sequence": "TTAGCTATCAGTGTTGACCTCTGGACCTCAGCCTAGGGAGATTAGAGTATCGGTCGA", "binding signal": 7.79},
      {"sequence": "GCAAAGGTCAGCTCATTCCCTAGGGCTCGGGCCTAGGGAGATTAGAGTATCGGTCGA", "binding signal": -0.991},
      {"sequence": "AGAAAACACAGAGATCTGATCAAAGGTCATGCCTAGGGAGATTAGAGTATCGGTCGA", "binding signal": 6.61},
      {"sequence": "TCCCTTTGATATTTATCAAGATGAACTTTGGCCTAGGGAGATTAGAGTATCGGTCGA", "binding signal": 5.51},
      {"sequence": "CCCACCCCCACGCCCCCCAGCGGAAGTCCAGCCTAGGGAGATTAGAGTATCGGTCGA", "binding signal": 6.82},
      {"sequence": "AAGTATCTCGGTCAAACCTTTGACCCTTTAGCCTAGGGAGATTAGAGTATCGGTCGA", "binding signal": 6.9},
      {"sequence": "CTTTCCTGGTGCCTCCTTATCTCCCCAACTGCCTAGGGAGATTAGAGTATCGGTCGA", "binding signal": 3.48},
      {"sequence": "TCAGAAACAGGAATTCAAAGGTGCAAAGGTGCCTAGGGAGATTAGAGTATCGGTCGA", "binding signal": 2.84},
      {"sequence": "CCGCAGCGCTGGTGGCTGCAAGGTTTGTGTGCCTAGGGAGATTAGAGTATCGGTCGA", "binding signal": 0.472},
      {"sequence": "GACCTTTGACCTTTATACCTGTACGTTACTGCCTAGGGAGATTAGAGTATCGGTCGA", "binding signal": 7.64},
      {"sequence": "CCAACACAGAAGCCTTTTGTTCTTTGTGTGGCCTAGGGAGATTAGAGTATCGGTCGA", "binding signal": 1.47},
      {"sequence": "AGCACCTGAAGAATTTGGACTTTGCACTAAGCCTAGGGAGATTAGAGTATCGGTCGA", "binding signal": 9.19},
      {"sequence": "GTCAGTCTTTGTTCTAGTAAGGCCTTCAAAGCCTAGGGAGATTAGAGTATCGGTCGA", "binding signal": 0.595},
      {"sequence": "CTTTGCCCCCAGCCTCTCACAGTAGCCCAGGCCTAGGGAGATTAGAGTATCGGTCGA", "binding signal": 4.72},
      {"sequence": "TCTGACCAGGCTGATTTAGCTATTTGACCTGCCTAGGGAGATTAGAGTATCGGTCGA", "binding signal": 4.7},
      {"sequence": "TCTTCTTCTGGGGACTTCGGTCTTTTTTCTGCCTAGGGAGATTAGAGTATCGGTCGA", "binding signal": 2.67},
      {"sequence": "GAGATAAGTCACCTTATCAAGTCCGAACTCGCCTAGGGAGATTAGAGTATCGGTCGA", "binding signal": 1.35},
      {"sequence": "TAGACATAGGTTATAAACTTGTTTGGGATTGCCTAGGGAGATTAGAGTATCGGTCGA", "binding signal": 0.308},
      {"sequence": "GAATGGCCAGAGTTCCTGTGCAAGCCCCTGGCCTAGGGAGATTAGAGTATCGGTCGA", "binding signal": -0.986},
      {"sequence": "AGTTGGAAAATATTTCTCTGAACTTTGACCGCCTAGGGAGATTAGAGTATCGGTCGA", "binding signal": 8.68},
      {"sequence": "ATGACCTTTGACTGAGATGGGAGCAGTGCTGCCTAGGGAGATTAGAGTATCGGTCGA", "binding signal": 3.52},
      {"sequence": "ATGCAAAGCCCTGGCTGACCTTTAGCCTGGGCCTAGGGAGATTAGAGTATCGGTCGA", "binding signal": 7.69},
      {"sequence": "CCTGATGACAACTGAATGTGACCTTTTGGAGCCTAGGGAGATTAGAGTATCGGTCGA", "binding signal": 6.26},
      {"sequence": "CCCCCTATCCCAAGACATCAATTAACTTGTGCCTAGGGAGATTAGAGTATCGGTCGA", "binding signal": 3.09},
      {"sequence": "TGAATCCTCTTTGAGTCTGGTGTTCTCTTGGCCTAGGGAGATTAGAGTATCGGTCGA", "binding signal": 1.65}
    ]}
  ]
}
